Several values for one entry are separate records, joined by “and”; a condition that tells them apart may be missing. Identical values can stand only once. About 2,000 (36%) of roughly 5,500 compounds were called active. Not shown: some 18% with an inconclusive outcome. Cut-off read from the data, not from the text of the source: active = normalized growth mostly below about 0.91 (no sharp cut-off); inconclusive = no clear call, values can overlap the other calls; inactive = mostly above about 0.92. The list shows a part of the results.
Assay: chemical genetic growth profiling, strain panel (AID 1159580);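 note: tested at 20 µM; growth read once vehicle control cultures reached saturation at 30 °C; 1 = growth at the plate median or of vehicle wells; lower values mean less growth of the strain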
Settings: S. cerevisiae deletion strains, growth OD

Question: With `c1cc2c(cc1[C@H]1OC[C@H]3[C@@H]1CO[C@H]3c1ccc3c(c1)OCO3)OCO2` as the compound, how does the normalized growth (locus YAL013W, strain DEP1, stronger effect = lower value) read?
Answer: Its normalized growth is 0.93 (inactive).

Question: And the normalized growth (locus YAL021C, strain ccr4, stronger effect = lower value)?
Answer: Its normalized growth is 0.936 (inactive).

Question: And the normalized growth (locus YAL026C, strain drs2, stronger effect = lower value)?
Answer: Its normalized growth is 0.803 (active).

Question: What about the normalized growth (locus YAL030W, strain snc1, stronger effect = lower value) of the same compound?
Answer: Its normalized growth is 0.908 (active).

Question: What about the normalized growth (locus YBL061C, strain skt5, stronger effect = lower value) of the same compound?
Answer: Its normalized growth is 0.918 (active).

Question: What about the normalized growth (locus YBR009C, strain hhf1, stronger effect = lower value) of the same compound?
Answer: Its normalized growth is 0.904 (active).

Question: What about the normalized growth (locus YBR021W, strain FUR4, stronger effect = lower value) of the same compound?
Answer: Its normalized growth is 0.961 (inactive).

Question: And the normalized growth (locus YBR023C, strain chs3, stronger effect = lower value)?
Answer: The normalized growth was 0.906 (active).

Question: And the normalized growth (locus YBR171W, strain sec66, stronger effect = lower value)?
Answer: The normalized growth was 0.897 (inactive).

Question: What about the normalized growth (locus YBR229C, strain ROT2, stronger effect = lower value) of the same compound?
Answer: The normalized growth was 0.941 (inactive).

Question: And the normalized growth (locus YBR231C, strain swc5, stronger effect = lower value)?
Answer: Its normalized growth is 0.922 (inactive).

Question: What about the normalized growth (locus YBR279W, strain paf1, stronger effect = lower value) of the same compound?
Answer: The normalized growth was 0.936 (inactive).

Question: And the normalized growth (locus YCL011C, strain gbp2, stronger effect = lower value)?
Answer: Its normalized growth is 0.881 (active).

Question: And the normalized growth (locus YCL016C, strain dcc1, stronger effect = lower value)?
Answer: Its normalized growth is 0.911 (active).

Question: What about the normalized growth (locus YCL029C, strain bik1, stronger effect = lower value) of the same compound?
Answer: Its normalized growth is 0.933 (inactive).

Question: And the normalized growth (locus YCL061C, strain MRC1, stronger effect = lower value)?
Answer: The normalized growth was 0.93 (inactive).

Question: What about the normalized growth (locus YCL069W, strain vba3, stronger effect = lower value) of the same compound?
Answer: Its normalized growth is 0.919 (active).

Question: And the normalized growth (locus YCR088W, strain abp1, stronger effect = lower value)?
Answer: Its normalized growth is 0.911 (active).

Question: And the normalized growth (locus YDL005C, strain med2, stronger effect = lower value)?
Answer: Its normalized growth is 0.915 (inactive).

Question: And the normalized growth (locus YDL035C, strain GPR1, stronger effect = lower value)?
Answer: The normalized growth was 0.906 (inactive).

Question: What about the normalized growth (locus YDL040C, strain nat1, stronger effect = lower value) of the same compound?
Answer: The normalized growth was 0.92 (active).

Question: What about the normalized growth (locus YDL074C, strain BRE1, stronger effect = lower value) of the same compound?
Answer: The normalized growth was 0.874 (inactive).

Question: What about the normalized growth (locus YDL101C, strain DUN1, stronger effect = lower value) of the same compound?
Answer: Its normalized growth is 0.927 (inactive).

Question: And the normalized growth (locus YDL134C, strain PPH21, stronger effect = lower value)?
Answer: Its normalized growth is 0.881 (active).

Question: And the normalized growth (locus YDL185W, strain tfp1, stronger effect = lower value)?
Answer: Its normalized growth is 0.93 (inactive).

Question: And the normalized growth (locus YDL192W, strain arf1, stronger effect = lower value)?
Answer: Its normalized growth is 0.877 (active).

Question: And the normalized growth (locus YDR001C, strain nth1, stronger effect = lower value)?
Answer: Its normalized growth is 0.889 (active).

Question: What about the normalized growth (locus YDR069C, strain doa4, stronger effect = lower value) of the same compound?
Answer: The normalized growth was 0.956 (inactive).

Question: What about the normalized growth (locus YDR101C, strain arx1, stronger effect = lower value) of the same compound?
Answer: The normalized growth was 0.895 (active).

Question: And the normalized growth (locus YDR137W, strain rgp1, stronger effect = lower value)?
Answer: Its normalized growth is 0.492 (active).

Question: And the normalized growth (locus YDR159W, strain sac3, stronger effect = lower value)?
Answer: Its normalized growth is 0.856 (active).

Question: What about the normalized growth (locus YDR162C, strain NBP2, stronger effect = lower value) of the same compound?
Answer: Its normalized growth is 0.894 (inactive).

Question: And the normalized growth (locus YDR195W, strain ref2)?
Answer: Its normalized growth is 1.06 (inactive).

Question: What about the normalized growth (locus YDR297W, strain sur2, stronger effect = lower value) of the same compound?
Answer: The normalized growth was 0.905 (active).

Question: And the normalized growth (locus YDR318W, strain mcm21, stronger effect = lower value)?
Answer: The normalized growth was 0.867 (active).

Question: What about the normalized growth (locus YDR334W, strain swr1, stronger effect = lower value) of the same compound?
Answer: Its normalized growth is 0.861 (active).

Question: What about the normalized growth (locus YDR335W, strain msn5, stronger effect = lower value) of the same compound?
Answer: The normalized growth was 0.934 (inactive).

Question: And the normalized growth (locus YDR388W, stronger effect = lower value)?
Answer: Its normalized growth is 0.923 (active).

Question: What about the normalized growth (locus YDR392W, strain spt3, stronger effect = lower value) of the same compound?
Answer: The normalized growth was 0.371 (active).

Question: What about the normalized growth (locus YDR502C, strain sam2, stronger effect = lower value) of the same compound?
Answer: Its normalized growth is 0.869 (active).

Question: And the normalized growth (locus YEL003W, strain gim4, stronger effect = lower value)?
Answer: Its normalized growth is 0.911 (active).

Question: What about the normalized growth (locus YEL037C, strain rad23, stronger effect = lower value) of the same compound?
Answer: Its normalized growth is 0.926 (inactive).

Question: And the normalized growth (locus YEL061C, strain CIN8 (second series), stronger effect = lower value)?
Answer: The normalized growth was 0.859 (active).

Question: And the normalized growth (locus YEL061C, strain CIN8, stronger effect = lower value)?
Answer: The normalized growth was 0.724 (active).

Question: And the normalized growth (locus YER015W, strain faa2, stronger effect = lower value)?
Answer: Its normalized growth is 0.925 (active).

Question: What about the normalized growth (locus YER016W, strain bim1, stronger effect = lower value) of the same compound?
Answer: The normalized growth was 0.908 (active).

Question: What about the normalized growth (locus YER110C, stronger effect = lower value) of the same compound?
Answer: Its normalized growth is 0.942 (inactive).

Question: What about the normalized growth (locus YER111C, strain swi4, stronger effect = lower value) of the same compound?
Answer: Its normalized growth is 0.919 (inactive).

Question: What about the normalized growth (locus YER155C, strain BEM2 (second series), stronger effect = lower value) of the same compound?
Answer: Its normalized growth is 0.783 (active).

Question: And the normalized growth (locus YER155C, strain BEM2, stronger effect = lower value)?
Answer: Its normalized growth is 0.862 (active).

Question: And the normalized growth (locus YER167W, strain BCK2, stronger effect = lower value)?
Answer: Its normalized growth is 0.813 (active).

Question: What about the normalized growth (locus YFR010W, strain ubp6, stronger effect = lower value) of the same compound?
Answer: The normalized growth was 0.938 (inactive).

Question: And the normalized growth (locus YGL078C, strain dbp3, stronger effect = lower value)?
Answer: The normalized growth was 0.958 (inactive).

Question: And the normalized growth (locus YGL086W, strain mad1, stronger effect = lower value)?
Answer: Its normalized growth is 0.845 (active).

Question: What about the normalized growth (locus YGL167C, strain pmr1, stronger effect = lower value) of the same compound?
Answer: The normalized growth was 0.862 (active).

Question: And the normalized growth (locus YGL173C, strain kem1, stronger effect = lower value)?
Answer: Its normalized growth is 0.904 (inactive).

Question: And the normalized growth (locus YGL227W, strain vid30, stronger effect = lower value)?
Answer: Its normalized growth is 0.926 (inactive).

Question: What about the normalized growth (locus YGL240W, strain doc1, stronger effect = lower value) of the same compound?
Answer: Its normalized growth is 0.89 (inactive).

Question: What about the normalized growth (locus YGL248W, strain PDE1, stronger effect = lower value) of the same compound?
Answer: Its normalized growth is 0.901 (inactive).

Question: And the normalized growth (locus YGL253W, strain hxk2, stronger effect = lower value)?
Answer: Its normalized growth is 0.845 (active).

Question: And the normalized growth (locus YGR078C, strain PAC10, stronger effect = lower value)?
Answer: The normalized growth was 0.856 (inactive).

Question: And the normalized growth (locus YGR135W, strain pre9, stronger effect = lower value)?
Answer: Its normalized growth is 0.906 (inactive).

Question: What about the normalized growth (locus YGR252W, strain gcn5, stronger effect = lower value) of the same compound?
Answer: Its normalized growth is 0.897 (inactive).

Question: What about the normalized growth (locus YHR013C, strain ard1, stronger effect = lower value) of the same compound?
Answer: The normalized growth was 0.871 (inactive).

Question: What about the normalized growth (locus YHR027C, strain rpn1, stronger effect = lower value) of the same compound?
Answer: Its normalized growth is 0.913 (active).

Question: What about the normalized growth (locus YHR030C, strain SLT2, stronger effect = lower value) of the same compound?
Answer: The normalized growth was 0.87 (active) and 0.888 (inactive).

Question: And the normalized growth (locus YHR079C, strain IRE1 (second series), stronger effect = lower value)?
Answer: The normalized growth was 0.902 (active).

Question: And the normalized growth (locus YHR079C, strain IRE1, stronger effect = lower value)?
Answer: The normalized growth was 0.895 (inactive).

Question: What about the normalized growth (locus YHR094C, strain hxt1, stronger effect = lower value) of the same compound?
Answer: The normalized growth was 0.922 (active).

Question: And the normalized growth (locus YHR129C, strain ARP1, stronger effect = lower value)?
Answer: Its normalized growth is 0.911 (active).

Question: And the normalized growth (locus YHR142W, strain chs7, stronger effect = lower value)?
Answer: The normalized growth was 0.803 (active).

Question: What about the normalized growth (locus YHR200W, strain rpn10, stronger effect = lower value) of the same compound?
Answer: Its normalized growth is 0.884 (active).

Question: And the normalized growth (locus YIL066C, strain RNR3, stronger effect = lower value)?
Answer: The normalized growth was 0.828 (active).

Question: And the normalized growth (locus YIL073C, strain SPO22, stronger effect = lower value)?
Answer: The normalized growth was 0.783 (inactive).

Question: And the normalized growth (locus YIL125W, strain kgd1, stronger effect = lower value)?
Answer: Its normalized growth is 0.889 (active).

Question: And the normalized growth (locus YIR030C, strain dcg1, stronger effect = lower value)?
Answer: Its normalized growth is 0.901 (active).

Question: What about the normalized growth (locus YJL092W, strain hpr5, stronger effect = lower value) of the same compound?
Answer: The normalized growth was 0.914 (active).

Question: And the normalized growth (locus YJL095W, strain BCK1 (second series), stronger effect = lower value)?
Answer: The normalized growth was 0.904 (active).

Question: What about the normalized growth (locus YJL095W, strain BCK1, stronger effect = lower value) of the same compound?
Answer: The normalized growth was 0.714 (active) and 0.956 (inactive).

Question: And the normalized growth (locus YJL115W, strain asf1, stronger effect = lower value)?
Answer: Its normalized growth is 0.904 (active).

Question: And the normalized growth (locus YJL129C, strain trk1, stronger effect = lower value)?
Answer: The normalized growth was 0.722 (active).

Question: And the normalized growth (locus YJL134W, strain LCB3, stronger effect = lower value)?
Answer: Its normalized growth is 0.974 (inactive).

Question: What about the normalized growth (locus YJL154C, strain vps35, stronger effect = lower value) of the same compound?
Answer: Its normalized growth is 0.936 (inactive).

Question: What about the normalized growth (locus YJL164C, strain tpk1, stronger effect = lower value) of the same compound?
Answer: Its normalized growth is 0.896 (active).

Question: And the normalized growth (locus YJL166W, strain qcr8, stronger effect = lower value)?
Answer: The normalized growth was 0.88 (active).

Question: And the normalized growth (locus YJL168C, strain set2, stronger effect = lower value)?
Answer: The normalized growth was 0.927 (active).

Question: And the normalized growth (locus YJL187C, strain SWE1 (second series), stronger effect = lower value)?
Answer: Its normalized growth is 0.925 (inactive).

Question: And the normalized growth (locus YJL187C, strain SWE1, stronger effect = lower value)?
Answer: The normalized growth was 0.932 (inactive).

Question: What about the normalized growth (locus YJR043C, strain POL32, stronger effect = lower value) of the same compound?
Answer: The normalized growth was 0.959 (inactive).

Question: And the normalized growth (locus YJR066W, strain TOR1, stronger effect = lower value)?
Answer: Its normalized growth is 0.888 (inactive).

— PubChem BioAssay AID1159580 (chemical genetic matrix, 2015)
